HCV inh: HCV inhibition. Huh7.5.1 HCVcc-Cre infection, luciferase reporter, 44 h. Potency, µM (series often up to 41.8 µM), for inactives: at the highest dose activity change, negative = inhibition, usual class: inhibitors. 340,000 tested, 3.4% active. AID 651820; note: potency is the fitted concentration of half-maximal effect; % is set by controls: 0 for no effect and ±100 for the full control effect
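Cells seeded at 1,000/well and cultured 4 h, then compounds added followed by HCVcc-Cre virus (~0.5 moi). After 44 h further culture, luciferase substrate was added, plates held 15 min at room temperature, and luminescence read for 15 sec.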
Cycloheximide cs: counter-screen for Shiga toxin inhibitors: cycloheximide protein synthesis inhibition; cell reporter, cycloheximide protein synthesis inhibition counterscreen; max response, %; 300,000 tested, 12% active; AID 2314; in the data active = max response mostly above about 13%, no sharp cut-off; inactive = mostly below about 14%; note: read at 38.3 µM for the half of the compounds with a filed dose; 0% is about no effect
Shiga inhibitor: inhibitors of Shiga toxin in Vero cells; Vero cells, Shiga toxin protein synthesis inhibition reporter; inhibition, % at 38.7 µM; 290,000 tested, 9.2% active; in the data active = inhibition mostly above about 28%, no sharp cut-off; inactive = mostly below about 43%; note: 0% is about no effect
Pf growth 48h: P. falciparum growth inhibition at 48 hours (one generation) | 310,000 tested, 5.9% active | AID 504832 | Potency, µM (titrated, usually from 28.7 µM), for inactives: at the top dose activity change, negative = inhibition, hits mostly inhibitors | P. falciparum luciferase growth in erythrocytes, 48 h; note: potency is the fitted concentration of half-maximal effect; % is set by controls: 0 for no effect and ±100 for the full control effect
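Read-out is firefly luciferase luminescence from an integrated reporter in P. falciparum, so falling signal marks reduced parasite growth. Infected erythrocytes were at 2% hematocrit and 0.1% parasitemia (final) in Albumax-supplemented RPMI 1640.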
AMA1 RON2 block: inhibitors of Plasmodium falciparum AMA1-RON2 interaction. AlphaScreen AMA1-biotinylated RON2 peptide binding. Potency, µM (highest dose often 58.2 µM), without a hit: top-dose activity change, negative = inhibition, hits mostly inhibitors. 360,000 tested, 0.2% active;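 note: potency is the fitted concentration of half-maximal effect; 0% = vehicle wells and -100% = peptide control; nearly all actives have a fitted effect of over 45% in size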
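AMA1 (3D7) with his tag at 25 nM final met compounds first, then biotinylated RON2 peptide at 25 nM; detection used donor plus acceptor beads, 10 µg/mL apiece, read by AlphaScreen after 30 min at room temperature.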
Pf growth 96h: P. falciparum growth inhibition at 96 hour, primary screen for plastid delayed-death inhibitors; P. falciparum luciferase reporter growth, 96 h; Potency, µM (top dose mostly 28.7 µM), for the others: top-dose activity change, negative = inhibition, most hits filed as inhibitors; 320,000 tested, 6.9% active; AID 504834; note: potency is the fitted concentration of half-maximal effect; % is set by controls: 0 for no effect and ±100 for the full control effect
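Compounds incubated with erythrocytes infected by luciferase-expressing P. falciparum (2% hematocrit, 0.05% parasitemia final) for 96 hours, 37 C in 5% CO2. Growth inhibition scored as decreased luciferase luminescence.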
* marks the source's active call; other numbers are inactive results; [ ] = another dose, or the depositor's remark. A selection: hits, their analogues and other compounds. The true share with any hit is near 21%. Unless noted, calls come from the whole dose curve; as a rule, active = well fitted curve in the direction sought with a large enough effect; inconclusive = small, poorly fitted or top-dose-only effect, or another doubt; inactive = no such curve, though single readings can be large; an effect the other way counts as inactive or inconclusive.

How did COc1ccc(CCN2CC(C(=O)OCc3ccccc3Cl)CC2=O)cc1OC (stereo not given) do in these assays?
HCV inh: 4%; AMA1 RON2 block: 4%

Results for CCCNC(=O)c1ccc(N2CCC3(CC2)CC(c2ccccc2)=NO3)c(NC(=O)c2ccc(Br)cc2)c1 ?
HCV inh: inconclusive; Cycloheximide cs: -2; Shiga inhibitor: -4; Pf growth 48h: inconclusive; AMA1 RON2 block: 18%; Pf growth 96h: 1.9µM*

What do the screens show for `O=C(NC(=S)Nc1ccc(NC(=O)c2ccccc2)cc1)c1ccc(F)cc1`?
HCV inh: inconclusive; Cycloheximide cs: 12; Shiga inhibitor: -5; Pf growth 48h: 6.6µM*; AMA1 RON2 block: 12%; Pf growth 96h: 6.6µM*

What do the screens show for `Cc1cc2nc(-c3cccc(NC(=O)c4ccc(Br)o4)c3C)oc2cc1C`?
HCV inh: -27%; Cycloheximide cs: 24*; Shiga inhibitor: 30; Pf growth 48h: -32%; AMA1 RON2 block: -5%; Pf growth 96h: 24%

What do the screens show for `Cc1cc(Cl)cc(C)c1OCCOCCNCc1ccccc1`?
HCV inh: inconclusive; Cycloheximide cs: -4; Pf growth 48h: inconclusive; AMA1 RON2 block: -6%; Pf growth 96h: 15µM*

How did O=C(CN1CCCC1)Nc1ccc2c(c1)CCC2 do in these assays?
HCV inh: -9%; Cycloheximide cs: 23*; Shiga inhibitor: 35*; Pf growth 48h: 51%; AMA1 RON2 block: -25%; Pf growth 96h: -5%

How did CCN1/C(=C2\C(=O)N(C)C(=S)N2C)C=Cc2cc(C)ccc21 do in these assays?
HCV inh: 2%; Cycloheximide cs: -2; Shiga inhibitor: -9; Pf growth 48h: 3.7µM*; AMA1 RON2 block: -7%; Pf growth 96h: 23%

How did CC(C)OC(=O)c1cccc2c1C(=O)c1ccccc1-2 do in these assays?
HCV inh: 5%; Cycloheximide cs: 38*; Shiga inhibitor: 74*; Pf growth 48h: 79%; AMA1 RON2 block: -14%; Pf growth 96h: 70%

Results for Cn1c(CO)cnc1SCc1ccc(F)cc1 ?
HCV inh: 6%; Cycloheximide cs: 17*; Shiga inhibitor: 50*; Pf growth 48h: inactive; AMA1 RON2 block: 12%; Pf growth 96h: 0%

What do the screens show for `COc1ccc(NC(=O)NNC(=O)c2ccccc2-n2cccc2)cc1OC`?
HCV inh: 5%; Cycloheximide cs: 4; Shiga inhibitor: -13; Pf growth 48h: 1%; AMA1 RON2 block: 62%; Pf growth 96h: inconclusive

How did Cc1cccc(C(C)C)c1NC(=O)Cc1ccc(S(=O)(=O)N2CCOCC2)s1 do in these assays?
HCV inh: -8%; Pf growth 48h: -3%; AMA1 RON2 block: -3%; Pf growth 96h: inconclusive

Results for O=C(c1ccc(Cl)cc1)C1CCCN(Cc2cccn2-c2cccnc2)C1 (stereo not given) ?
HCV inh: -28%; Cycloheximide cs: -2; Shiga inhibitor: -3; Pf growth 48h: 24%; AMA1 RON2 block: -26%; Pf growth 96h: 1%

Results for COc1ccc(/C=N/Nc2nc(=O)[nH]nc2C)cc1[N+](=O)[O-] ?
HCV inh: 3%; Cycloheximide cs: 7; Shiga inhibitor: 6; Pf growth 48h: 25%; AMA1 RON2 block: 51%; Pf growth 96h: inconclusive

How did CC(=O)c1c(C)[nH]c(C(=O)Nc2ccc(C)c(S(=O)(=O)Nc3ccc(C)cc3C)c2)c1C do in these assays?
HCV inh: 25µM*; Cycloheximide cs: -2; Shiga inhibitor: -5; Pf growth 48h: 13µM*; AMA1 RON2 block: -3%; Pf growth 96h: inconclusive

Results for COc1ccc2nc(SCc3cccc(C)c3)nc(C)c2c1 ?
HCV inh: inconclusive; Cycloheximide cs: 27*; Shiga inhibitor: 62*; Pf growth 48h: 134%; AMA1 RON2 block: 112%; Pf growth 96h: inconclusive

Results for CCC(c1nnnn1CCOC)N1CCN(c2cccc(C(F)(F)F)c2)CC1 (stereo not given) ?
HCV inh: 8%; Cycloheximide cs: -3; Shiga inhibitor: -14; Pf growth 48h: inconclusive; AMA1 RON2 block: -7%; Pf growth 96h: 2.3µM*

How did COc1ccc(/C=N\NC(=O)c2ccc(F)cc2)cc1COc1ccccc1C(N)=O do in these assays?
HCV inh: inconclusive; Cycloheximide cs: 4; Shiga inhibitor: -15; Pf growth 48h: -3%; AMA1 RON2 block: 5%; Pf growth 96h: inconclusive

What do the screens show for `O=C(Cc1ccccc1F)OCC(=O)N1CCc2ccccc21`?
HCV inh: 7%; Cycloheximide cs: 64*; Shiga inhibitor: 97*; Pf growth 48h: 87%; AMA1 RON2 block: 5%; Pf growth 96h: 11%

How did CCCCNC(=O)c1ccc2c(=O)n(CCCOCC)c(=S)[nH]c2c1 do in these assays?
HCV inh: 6%; Cycloheximide cs: 14; Shiga inhibitor: -17; Pf growth 48h: 49%; AMA1 RON2 block: 18%; Pf growth 96h: 41%

How did Cn1nnnc1SCc1ccccc1F do in these assays?
HCV inh: 4%; Cycloheximide cs: 0; Shiga inhibitor: -6; Pf growth 48h: 13%; AMA1 RON2 block: 7%; Pf growth 96h: -15%

What do the screens show for `NC(=O)c1c(NC(=O)c2ccc(F)cc2)sc2c1CCC2`?
HCV inh: inconclusive; Cycloheximide cs: 53*; Shiga inhibitor: 45*; Pf growth 48h: 131%; AMA1 RON2 block: -2%; Pf growth 96h: 6%

How did O=[N+]([O-])c1ccc(O)c(-c2cc(C(F)(F)F)nc(-c3ccccc3)n2)c1 do in these assays?
HCV inh: 1.4µM*; Cycloheximide cs: -2; Shiga inhibitor: 27; Pf growth 48h: 0.37µM*; AMA1 RON2 block: -2%; Pf growth 96h: 22%

How did Cc1ccc(-c2nnc(OCc3nc4ccccc4n3C)c3ccccc23)cc1 do in these assays?
HCV inh: 1%; AMA1 RON2 block: 8%

What do the screens show for `COc1cccc(/C=N/Nc2nc3ccccc3n3cnnc23)c1`?
HCV inh: -18%; Cycloheximide cs: -2; Shiga inhibitor: 18; Pf growth 48h: 18%; AMA1 RON2 block: 12%[11.6 µM]; Pf growth 96h: inconclusive

Results for CC1=C(C(=O)N(C)C)CC(CC(=O)NC(c2ccccc2)c2ccccc2)C(=O)N1CCC1=CCCCC1 (stereo not given) ?
AMA1 RON2 block: -12%

What do the screens show for `CC(C)c1ccc2oc(=O)cc(CN3CCCCC3)c2c1`?
HCV inh: -25%; Cycloheximide cs: 5; Shiga inhibitor: 17; Pf growth 48h: 7.4µM*; AMA1 RON2 block: -5%; Pf growth 96h: inconclusive

Results for COc1ccc(NS(=O)(=O)c2cc(NC(=O)CC(C)(C)C)ccc2N2CCCC2)cc1 ?
HCV inh: -25%; Pf growth 48h: 10µM*; AMA1 RON2 block: 17%; Pf growth 96h: 13µM*

Results for CCOc1ccc(CCNC(=O)COC(=O)c2sccc2C)cc1OCC ?
HCV inh: inconclusive; Pf growth 48h: -11%; AMA1 RON2 block: 5%; Pf growth 96h: inconclusive

Bioassay records: PubChem BioAssay, National Center for Advancing Translational Sciences (NCATS)
